This passage reports z-score and composite z-score results from PubChem BioAssay.

Active and inactive are the calls of the source.

Assay [1] in a line: E. coli DRC41 culture turbidity changes, primary screen, E. coli filamentation inducer project, strain DRC41, OD650, 48 h (AID 1152).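 Note: E. coli MC1000 strain DRC41 lacking acrAB efflux pump and sulA.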 Particulars: E. coli DRC41 (acrAB sulA), higher = more signal, called active from +8 up or from −8 down.
The nature of assay [2]: small-molecule binders of probe aLefty1, primary screen, biochemical, small-molecule microarray, 635/667 nm fluorescence (AID 1153).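 Note: score merges spot fluorescence with signal-to-noise ratio from the scanned slide images.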 Particulars: higher = more signal.
The nature of assay [3]: PSAC antagonists in infected red cells, primary screen, cell-based, P. falciparum Indochina, OD700, 1 h (AID 1154). The settings on record: P. falciparum Indochina infected RBC osmotic lysis, higher = more signal, called active from +8 up or from −8 down.
Assay [4] is described as follows: PSAC antagonists in infected red cells, primary screen, cell-based, P. falciparum Indochina, OD700, 2 h (AID 1155).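 Note: lysis reports solute entry through the parasite surface anion channel PSAC; channel blockers reduce lysis of infected cells.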 Particulars: P. falciparum Indochina infected erythrocytes, osmotic lysis OD700; higher = more signal, called active from +8 up or from −8 down.
Assay [5] in a line: osmotic lysis modulators in infected erythrocytes, primary screen, PSAC antagonist project, cell-based, P. falciparum Indochina, OD700, 3 h (AID 1156). Particulars: higher = more signal, called active from +8 up or from −8 down.
Assay [6] is described as follows: PSAC antagonists in infected red cells, primary screen, cell-based, P. falciparum Indochina, OD700, 18 h (AID 1157). Particulars: P. falciparum Indochina infected erythrocytes, osmotic lysis OD700, 18 h; higher = more signal, called active from +8 up or from −8 down.
Assay [7] can be described thus: modulators of S6 phosphorylation in cells, primary screen, cell-based, A549, cytoblot, luminescence, serum-stimulated (AID 1158).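 Note: serum-stimulated A549 lung adenocarcinoma cells; signal is phosphorylated S6 detected by cytoblot immunostaining with HRP secondary.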 Particulars: A549 phospho-S6 cytoblot, 5 h, higher = more signal.
For assay [8], the target named is NADPH oxidase 2 (Homo sapiens) (UniProt P04839). The experiment in a line: NOX2-dependent H2O2 signal modulators, primary screen, NOX inhibitor project, cell-based, HEK293-NOX2, PMA-stimulated, Amplex Red fluorescence (AID 1159). Note: test concentration not given here. Particulars: 45 min, higher = more signal, called active from +8 up or from −8 down.
NADPH oxidase 2 (Homo sapiens), sequence (P04839 whole entry, looked up): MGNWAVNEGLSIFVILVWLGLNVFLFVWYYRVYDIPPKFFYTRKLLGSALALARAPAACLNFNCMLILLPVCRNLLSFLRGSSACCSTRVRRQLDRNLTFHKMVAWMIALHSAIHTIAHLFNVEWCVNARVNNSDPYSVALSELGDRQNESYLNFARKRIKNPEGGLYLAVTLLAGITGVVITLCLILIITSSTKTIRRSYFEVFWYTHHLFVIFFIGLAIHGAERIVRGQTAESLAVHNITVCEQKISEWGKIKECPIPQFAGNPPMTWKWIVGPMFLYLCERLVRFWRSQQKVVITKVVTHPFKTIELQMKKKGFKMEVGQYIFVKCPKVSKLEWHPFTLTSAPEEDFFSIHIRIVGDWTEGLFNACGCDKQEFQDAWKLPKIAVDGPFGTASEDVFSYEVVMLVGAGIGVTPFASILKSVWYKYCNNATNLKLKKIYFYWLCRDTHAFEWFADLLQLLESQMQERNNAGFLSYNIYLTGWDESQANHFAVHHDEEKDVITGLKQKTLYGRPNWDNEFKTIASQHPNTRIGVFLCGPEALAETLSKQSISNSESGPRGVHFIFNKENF
For assay [9], the target named is NADPH oxidase 4 (Homo sapiens) (UniProt Q9NPH5). Briefly: NOX4-dependent H2O2 signal modulators, primary screen, NOX inhibitor project, cell-based, HEK293-NOX4, tetracycline-induced, Amplex Red fluorescence (AID 1160). The settings on record: 45 min, higher = more signal, called active from +8 up or from −8 down.
NADPH oxidase 4 (Homo sapiens), sequence (Q9NPH5 whole entry, looked up): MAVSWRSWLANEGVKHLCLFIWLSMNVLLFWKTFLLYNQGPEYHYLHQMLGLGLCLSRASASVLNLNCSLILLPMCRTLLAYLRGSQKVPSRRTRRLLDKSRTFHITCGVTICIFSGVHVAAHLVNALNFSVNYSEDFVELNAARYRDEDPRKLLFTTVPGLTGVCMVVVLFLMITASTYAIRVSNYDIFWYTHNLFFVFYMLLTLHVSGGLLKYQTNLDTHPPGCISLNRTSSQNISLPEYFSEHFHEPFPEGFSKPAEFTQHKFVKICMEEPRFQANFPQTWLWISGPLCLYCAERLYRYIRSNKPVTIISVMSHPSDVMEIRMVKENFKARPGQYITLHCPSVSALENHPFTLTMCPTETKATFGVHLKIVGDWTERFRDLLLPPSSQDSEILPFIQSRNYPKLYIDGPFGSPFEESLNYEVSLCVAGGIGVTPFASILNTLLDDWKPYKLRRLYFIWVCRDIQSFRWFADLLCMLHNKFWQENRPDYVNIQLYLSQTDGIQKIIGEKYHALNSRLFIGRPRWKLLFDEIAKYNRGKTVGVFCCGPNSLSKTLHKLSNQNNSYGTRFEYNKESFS
Assay [10] deals with NADPH oxidase 5 (Homo sapiens) (UniProt Q96PH1). Briefly: NOX5-dependent H2O2 signal modulators, primary screen, NOX inhibitor project, cell-based, HEK293-NOX5, Amplex Red fluorescence (AID 1161). The settings on record: HEK293-NOX5, ionomycin, 45 min, higher = more signal.
NADPH oxidase 5 (Homo sapiens), sequence (Q96PH1 whole entry, looked up): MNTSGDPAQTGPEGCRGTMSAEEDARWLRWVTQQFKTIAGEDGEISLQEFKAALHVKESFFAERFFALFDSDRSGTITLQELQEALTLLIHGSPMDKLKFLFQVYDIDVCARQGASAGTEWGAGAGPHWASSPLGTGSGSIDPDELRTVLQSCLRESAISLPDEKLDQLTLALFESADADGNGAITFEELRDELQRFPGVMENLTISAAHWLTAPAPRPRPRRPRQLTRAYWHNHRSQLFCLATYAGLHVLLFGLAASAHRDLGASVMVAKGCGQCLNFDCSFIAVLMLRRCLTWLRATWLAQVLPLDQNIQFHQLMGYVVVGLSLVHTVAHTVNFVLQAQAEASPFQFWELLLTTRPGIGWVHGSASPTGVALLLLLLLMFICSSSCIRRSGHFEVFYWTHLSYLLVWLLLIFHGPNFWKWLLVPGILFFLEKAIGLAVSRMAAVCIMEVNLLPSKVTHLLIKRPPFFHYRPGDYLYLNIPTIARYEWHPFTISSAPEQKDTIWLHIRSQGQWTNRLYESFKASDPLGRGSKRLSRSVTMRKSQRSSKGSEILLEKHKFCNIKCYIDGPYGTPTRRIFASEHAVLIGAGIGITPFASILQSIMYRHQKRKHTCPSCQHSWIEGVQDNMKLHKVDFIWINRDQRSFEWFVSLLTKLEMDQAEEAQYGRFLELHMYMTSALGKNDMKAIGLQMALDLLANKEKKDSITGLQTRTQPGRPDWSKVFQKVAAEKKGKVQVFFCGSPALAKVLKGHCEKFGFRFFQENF
Assay [11] in a line: A549 cell viability effects, profiling panel, calcein-AM fluorescence, 48 h, basal (AID 1162). Note: test concentration not given here. Particulars: higher = more signal.
Assay [12] in a line: adipocyte viability effects, profiling panel, cell-based, 3T3-L1 adipocytes, calcein-AM fluorescence, 48 h, basal (AID 1163). Note: test concentration not given here. The settings on record: 3T3-L1 adipocytes viability, higher = more signal.
A short description of assay [13]: HepG2 cell viability effects, profiling panel, calcein-AM fluorescence, 48 h, basal (AID 1164). Note: test concentration not given here. The settings on record: higher = more signal.
A short description of assay [14]: MM1S cell viability effects, profiling panel, calcein-AM fluorescence, 48 h, basal (AID 1165).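 Note: viability of MM1S multiple myeloma cells under basal unstimulated conditions; test concentration not given here.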 Particulars: higher = more signal.
The nature of assay [15]: basal RPMI8226 viability, no added stimulus, profiling panel, cell-based, calcein-AM fluorescence, 48 h, PK04 Diversity Set (AID 1166).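 Note: cells grown under basal conditions without added stimulus; test concentration not given here.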 The settings on record: RPMI8226 myeloma viability, higher = more signal.
A short description of assay [16]: basal HepG2 mitochondrial membrane potential changes, profiling panel, cell-based, JC-1 fluorescence, 24 h, 100 nL compound (AID 1167). Note: test concentration not given here. Particulars: higher = more signal.
A short description of assay [17]: basal 3T3-L1 adipocyte mitochondrial potential changes, profiling panel, cell-based, JC-1 fluorescence, 3T3-L1 adipocytes, 24 h, 100 nL compound (AID 1168). Note: test concentration not given here. The settings on record: JC-1 mitochondrial fluorescence, higher = more signal, called active from +8 up or from −8 down.
A short description of assay [18]: basal RPMI8226 mitochondrial membrane potential changes, profiling panel, cell-based, JC-1 fluorescence, 24 h, 100 nL compound (AID 1169). Note: test concentration not given here. The settings on record: RPMI8226 myeloma, JC-1 mitochondrial potential fluorescence, higher = more signal.
A short description of assay [19]: basal MM1S mitochondrial membrane potential changes, profiling panel, cell-based, JC-1 fluorescence, 24 h, 100 nL compound (AID 1170). Note: test concentration not given here. Particulars: higher = more signal.
Assay [20] can be described thus: A549 lung cancer cell viability effects, profiling panel, resazurin fluorescence, 24 h, PK04 Diversity Set (AID 1171). Note: test concentration not given here. Particulars: higher = more signal, called active from +8 up or from −8 down. On the technique in general: Resazurin is reduced to fluorescent resorufin, in cell work by metabolically active cells.

Turning to `O=C1NCC(=O)N2[C@@H]1C[C@@H](C(=O)O)[C@H]2c1cccc(OCCO)c1`, the z-score in assay [1] was 0.0481 (inactive); in assay [3] it was 2.24 (inactive); in assay [4] it was 1.34 (inactive); in assay [5] it was -1.22 (inactive); in assay [6], 0.572 (inactive); in assay [7], 0.863. Besides, the z-score is 0.313 (inactive) in [8]; 0.281 (inactive) in [9]; 1.62 in [10]; 0.278 in assay [11]; -0.856 in assay [12]; 0.662 in assay [13]. Further, the z-score in assay [14] was 0.301; in assay [15], 0.362; in [16], 2.32; in assay [17], -0.16 (inactive); in assay [18] it was 0.529; in assay [19] it was -0.514. Moreover, the z-score in assay [20] was -0.229 (inactive). In [2], this molecule came in with a composite z-score of 3.14.
For `COCCOC(=O)N1C(=O)[C@@]2(c3cc(C#CC4=CCCCC4)ccc31)[C@H](C(=O)Nc1nc3ccccc3s1)[C@H]1C(=O)O[C@H](c3ccccc3)[C@H](c3ccccc3)N1[C@@H]2c1ccc(OCCO)cc1`, the z-score is -1.56 (inactive) in assay [1]; 2.63 (inactive) in assay [3]; 1.23 (inactive) in assay [4]; -0.218 (inactive) in assay [5]; 1.59 (inactive) in [6]; -0.145 in assay [7]. For the same molecule, the z-score in [8] is 1.01 (inactive); in assay [9], 0.101 (inactive); in assay [10] it was 0.468; in assay [11], -0.104; in assay [12], 0.747; in assay [13] it was 0.185. The z-score in assay [14] is -0.953; in assay [15] it was -0.856; in [16] it was -2.95; in assay [17], 0.662 (inactive); in assay [18], -0.583; in assay [19], -1.12. Also, the z-score in [20] is -0.309 (inactive). In addition, the composite z-score in assay [2] was -0.333.
Regarding `CC(C)(C)C(=O)N[C@@H](c1ccc(Cl)cc1)[C@]1(C)C[C@H]1C1CCCCC1`, the z-score was -0.913 (inactive) in assay [1]; 0.671 (inactive) in assay [3]; 0.418 (inactive) in [4]; 0.0711 (inactive) in [5]; 0.887 (inactive) in [6]; -0.191 in assay [7]. The z-score in [8] was -0.0125 (inactive); in [9] it was -1.05 (inactive); in [10] it was -0.0713; in assay [11] it was -1.07; in assay [12], 0.459; in assay [13] it was -0.492. For the same molecule, the z-score in [14] is -1.22; in [15], -1.43; in assay [16], 4.37; in [17], -0.594 (inactive); in [18], -0.533; in assay [19] it was 0.162. Further, the z-score in assay [20] was -0.466 (inactive). The same molecule had a composite z-score in [2] of 1.06.
With `O=C1O[C@H](c2ccccc2)[C@H](c2ccccc2)N2[C@H]1[C@@H](C(=O)O)[C@]1(C(=O)Nc3ccc(C#CCCO)cc31)[C@H]2c1ccc(O)cc1`, the z-score is 1.4 (inactive) in assay [1]; 1.43 (inactive) in assay [3]; 0.4 (inactive) in [4]; 0.735 (inactive) in [5]; 0.531 (inactive) in assay [6]; 0.282 in assay [7]. The z-score is -0.185 (inactive) in [8]; -0.455 (inactive) in [9]; 0.157 in assay [10]; 1.46 in [11]; 0.339 in assay [12]; -0.215 in [13]. Further, the z-score in assay [14] is 0.536; in assay [15] it was 0.858; in assay [16], -0.308; in assay [17], -0.395 (inactive); in [18] it was -0.896; in assay [19], -0.565. The z-score in assay [20] is 1.52 (inactive). Also, in assay [2], the composite z-score came out at 0.334.
Consider `NCCCCCNC(=O)[C@@H]1C[C@@H]2C(=O)N[C@@H](Cc3ccccc3)C(=O)N2[C@@H]1c1cccc(OCCO)c1`, for which the z-score was -0.389 (inactive) in assay [1]; 3.51 (inactive) in [3]; 0.418 (inactive) in assay [4]; 1.18 (inactive) in assay [5]; 0.351 (inactive) in [6]; -0.0201 in assay [7]. For the same molecule, the z-score in assay [8] was 2.11 (inactive); in assay [9], -0.729 (inactive); in [10], 0.832; in [11], -0.349; in assay [12], 0.512; in assay [13] it was -0.442. Besides, the z-score in assay [14] is 0.143; in assay [15], -0.371; in assay [16], -1.04; in assay [17], -0.684 (inactive); in assay [18] it was -0.0752; in assay [19], 0.894. Besides, the z-score in assay [20] is -0.403 (inactive). Moreover, the composite z-score in [2] is -0.101.
